This excerpt belongs to a sample that is enriched for hits.
JMJD2E inh – inhibitors of human JMJD2E histone demethylase | JMJD2E catalytic domain, FDH-coupled NADH fluorescence (FDH is formaldehyde dehydrogenase) | Potency, µM (highest dose often 57.1 µM), usual class: inhibitors | 230,000 compounds, 1.6% hits | B2RXH2; active = well fitted inhibition curve with a large enough effect, not every such curve was filed as active; inconclusive = small, poorly fitted or top-dose-only effect, or another doubt; inactive = no such curve, though single readings can be large or run the other way; note: nearly all actives have a fitted effect of over 50% in size
L3MBTL1 inh – L3MBTL1 (human) inhibition. 230,000 compounds, 0.66% hits. AID 485360. AlphaScreen L3MBTL1–H3K9me1 peptide binding. Potency, µM (titrated, usually from 57.1 µM), hits mostly inhibitors. Q9Y468; note: nearly all actives have a fitted effect of over 60% in size
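AlphaScreen assay: L3MBTL1 (50 nM final) was preincubated 30 min at room temperature with biotinylated H3(1-15)K9me1 peptide (75 nM final), then 30 min with library compounds; streptavidin donor and nickel chelate acceptor beads (10 ug/mL final) added, 30 min dark.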
TDP1 inh – blocks human tyrosyl-DNA phosphodiesterase 1 | Q9NUW8 | recombinant TDP1, AlphaScreen DNA substrate cleavage | Potency, µM (doses to about 130 µM), actives largely listed as inhibitors | 350,000 compounds, 0.28% hits; note: nearly all actives have a fitted effect of over 40% in size
Target sequence (Q9NUW8 whole entry, looked up): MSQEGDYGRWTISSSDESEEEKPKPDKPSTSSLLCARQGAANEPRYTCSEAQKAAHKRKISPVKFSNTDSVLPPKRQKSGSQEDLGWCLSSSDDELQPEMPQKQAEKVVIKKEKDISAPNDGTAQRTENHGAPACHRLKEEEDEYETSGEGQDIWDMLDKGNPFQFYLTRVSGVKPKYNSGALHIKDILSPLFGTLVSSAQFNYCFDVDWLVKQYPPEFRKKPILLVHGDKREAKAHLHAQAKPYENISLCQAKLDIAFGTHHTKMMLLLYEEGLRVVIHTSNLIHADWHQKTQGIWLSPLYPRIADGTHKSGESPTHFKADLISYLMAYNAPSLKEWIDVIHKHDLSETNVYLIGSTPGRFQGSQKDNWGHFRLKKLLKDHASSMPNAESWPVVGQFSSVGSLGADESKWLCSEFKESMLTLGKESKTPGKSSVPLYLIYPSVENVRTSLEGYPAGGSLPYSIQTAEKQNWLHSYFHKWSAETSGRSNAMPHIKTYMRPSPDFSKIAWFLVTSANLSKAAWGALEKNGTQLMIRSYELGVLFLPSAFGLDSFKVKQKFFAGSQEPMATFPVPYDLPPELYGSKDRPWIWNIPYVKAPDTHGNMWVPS
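Signal: AlphaScreen proximity between streptavidin donor and anti-FITC acceptor beads on intact substrate. Reaction: Tdp1 1 nM, substrate 15 nM final, 5 min RT after 15 min compound preincubation.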
RECQ1 helicase – inhibitors of human RECQ1 DNA helicase; P46063; RECQ1 DNA unwinding, red fluorescence kinetic read; Potency, µM (doses to about 57.3 µM), hits mostly inhibitors; 240,000 compounds, 0.54% hits; note: nearly all actives have a fitted effect of over 30% in size
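RECQ1T1 50 nM; forked duplex (20 bp + 30-nt ss tails) 200 nM, ATP 2 mM final; pH 8.0, 2 mM MgCl2, 2.5 ug/ml poly(dI-dC); 15 min compound preincubation; discontinuous kinetic read over 2 h at RT.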
APE1 inh – inhibitors of human APE1 endonuclease | P27695 | Potency, µM (highest dose often 65.8 µM), hits mostly inhibitors | 350,000 compounds, 0.35% hits | recombinant APE1, TAMRA/BHQ-2 abasic DNA cleavage fluorescence; note: nearly all actives have a fitted effect of over 55% in size
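Activity was derived from the fluorescence gain between first and third kinetic reads (60 s intervals, ex 525/em 598 nm) after 50 nM THF-abasic TAMRA/BHQ-2 duplex was added to 0.75 nM APE1 preincubated 15 min with compound.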
BLM inh – Bloom syndrome helicase (human) inhibition. P54132. recombinant BLM DNA unwinding, fluorescence dequenching. Potency, µM (titrated, usually from 56.1 µM), most hits filed as inhibitors. 350,000 compounds, 0.2% hits; note: nearly all actives have a fitted effect of over 35% in size
A number is an active result; n = inactive; u = inconclusive; x = not tested or not shown; ! = not active in a repeat; [ ] = another dose, or the depositor's remark. Unless noted, calls come from the whole dose curve; as a rule, active = well fitted curve in the direction sought with a large enough effect; inconclusive = small, poorly fitted or top-dose-only effect, or another doubt; inactive = no such curve, though single readings can be large; an effect the other way counts as inactive or inconclusive.

SMILES | JMJD2E inh | L3MBTL1 inh | TDP1 inh | RECQ1 helicase | APE1 inh | BLM inh
O=C(O)c1ccc(Cl)c2c1C1C=CCC1C(c1ccccn1)N2 (stereo not given) | 25.1µM | x | u | n | 25.1µM | n
Oc1c(Cl)cc(Cl)c2cccnc12 | 14µM | x | n | n | n | n
CC1(C)CCC(C)(C)c2cc(C(=O)Nc3ccc(C(=O)O)cc3)ccc21 | n | x | n | n | n | n
C[C@@H](NC(=O)/C(C#N)=C/c1ccc(O)c(O)c1)c1ccccc1 | 22.4µM | n | n | n | u | n
Cc1cc2oc(=O)cc(-c3ccccc3)c2c(C)c1-c1sccc1C=O | x | x | n | n | n | n
COc1cc(CNc2ccc(N3CCCC3)cc2)ccc1OCc1ccccc1 | 6.31µM | u | n | n | n | n
COc1ccc(CN2C(=O)c3cccc4cccc2c34)cc1F | x | x | 50.1µM | x | n | n
COc1ccc2c(c1OC)C(=O)OC2CC(=O)c1ccc(O)c(O)c1 (stereo not given) | 14.1µM | x | n | n | n | n
COc1ccc2nc3cc(Cl)ccc3c(Nc3cc(CN4CCCC4)c(O)c(CN4CCCC4)c3)c2n1 | x | x | x | x | 15µM | u
CC(=O)Nc1ccc(C2Nc3c(C)cc(C)cc3-c3cc(C)nn32)cc1 (stereo not given) | x | x | n | x | x | n
CC(C)(C)n1ncc2c(=O)n(Cc3ccc(Cl)cc3C(F)(F)F)cnc21 | x | x | x | x | n | x
Cc1ccc2c(c1)C(c1ccc(F)cc1)N(C(=O)c1ccc(S(=O)(=O)N3CCCCC3)cc1)CC(=O)N2 (stereo not given) | x | x | n | x | x | n
O=C(CN1CCCC1)NC(c1ccccc1)c1ccccc1 | x | 4µM | x | x | n | n
Cc1c(N2C(=O)/C(=C\c3ccc(N(C)C)cc3)N(C)C2=S)c(=O)n(-c2ccccc2)n1C | n | n | n | 28.2µM | n | n
O=c1cc(-c2ccccc2)n2c(SCc3ccc([N+](=O)[O-])cc3)nnc2[nH]1 | x | x | n | x | x | n
O=C(N/N=C/c1cc2ccccc2nc1Cl)/C(=C/c1cccs1)NC(=O)c1ccccc1 | u | x | n | 25µM | n | u
O=[N+]([O-])c1cc(CN2CCCC2)c2cccnc2c1O | 20µM | 3.98µM | 3.55µM | u | 3.55µM | u
COCc1cc(CN2CCCC2)c(O)c2ncccc12 | 3.55µM | 10µM | n | n | n | n
CN(Cc1ccco1)c1cc(-c2ccoc2)ncn1 | x | x | x | n | u | n
CCCCCCN(C(=O)CCCCCN1C(=O)NC(c2ccc(C3CCCCC3)cc2)C(C(=O)OCc2ccccc2)=C1C)C(C(=O)NCCCC)c1ccc(OCC(=O)OC)c(C(=O)OC)c1 (stereo not given) | n | x | n | n | 0.447µM! | n
CCOC(=O)C1=C(C)N=c2s/c(=C/c3cccc([N+](=O)[O-])c3O)c(=O)n2C1c1ccc(OC)cc1OC (stereo not given) | x | u | x | x | 24µM | u
NC(=NCc1ccc(Cl)cc1Cl)NC(=O)c1nc(Cl)c(N)nc1N | x | x | n | n | n | x
O=c1c(O[C@@H]2O[C@H](CO)[C@H](O)[C@H](O)[C@H]2O)c(-c2ccc(O)c(O)c2)oc2cc(O)cc(O)c12 | 1.8µM | x | n | n | u | n
Cc1cc2nc(-c3cc(NC(=O)c4cc5ccccc5o4)ccc3Cl)oc2cc1C | x | x | n[12.3 µM] | x | x | n
Cc1ccc2c(c1)/C(=C/c1ccccc1)C(=O)N2 | x | x | x | x | n | n
SMILES | JMJD2E inh | L3MBTL1 inh | TDP1 inh | RECQ1 helicase | APE1 inh | BLM inh
CC1(C)Cc2c(c(-c3ccco3)[nH]c(=O)c2C#N)CS1 | u | n | x | 31.6µM | n | n
COc1ccccc1N1CCN(Cc2cc(Br)c(O)c3ncccc23)CC1 | 25.1µM | x | n | n | n | n
CCCCn1c(SCC(=O)NCc2ccccc2)nc2ccc(N3CCOCC3)cc2c1=O | u | n | n | n | n | n
N#Cc1nc(N2CCCC2)nc(N(c2ccccc2)c2ccccc2)n1 | x | x | n | x | x | x
O=C(O)CCCCCn1c(SCc2cc(=O)n3ccccc3n2)nc2ccsc2c1=O | n | n | n | n | n | n
O=C(CSc1nc2c(c(=O)[nH]1)CCC2)Nc1cccc(O)c1 | x | x | n | x | x | n
O=C(/C=C\NCC(=O)c1ccccc1)c1ccc2ccccc2c1 | 17.8µM | n | n | n | n | n
C/C(=N\NC(=O)c1ccncc1)c1cc2ccccc2oc1=O | 14µM | n | n | n | n | n
[O-]c1c[n+](-c2ccc(-[n+]3cc([O-])on3)cc2)no1 | 25.1µM | u | n | n | n | n
O=C(Nc1ccc(Br)cc1)c1cnn2c1NC(=C1CC1)C=C2C(F)F | x | x | x | x | n | x
Cc1cc(O)ccc1Nc1nc2ccccc2nc1Nc1ccc(O)cc1C | 25µM | n | n | n | n | n
CCN(CC)c1cc(Cl)c2nonc2c1N | n | u | n | n | n | n
CCOC(=O)c1ccc(NC(=O)CC2Sc3ncnn3C2=O)cc1 (stereo not given) | 1.8µM | n | x | n | n | n
CCN(CC)c1nc2c(S(=O)(=O)c3ccccc3)nnn2c2ccc(Cl)cc12 | x | x | n | x | x | n
CN1CCN(C(=O)c2c(O)c3cccc4c3n(c2=O)CC4)CC1 | u | n | n | n | n | n
CN(C)CCCn1cc(C2=C(c3c[nH]c4ccccc34)C(=O)NC2=O)c2ccccc21 | n | x | n | 28µM! | n | n
CC(C)C1=CC2=CC[C@@H]3[C@@](C)(C(=O)O)CCC[C@]3(C)C2CC1 (stereo not given in full) | 35µM | x | n | n | n | n
CCOc1ccc(/C=C2/SC(=S)N(CCC(=O)Nc3ccc(C(=O)O)cc3)C2=O)cc1 | x | x | 10µM | x | 7.5µM | n
Cc1ccc(NC(=O)CCCN2C(=O)/C(=C/C=C/c3ccccc3)SC2=S)cc1 | n | n | n | n | n | n
COC(=O)c1ccc(C(NC(=O)OCc2ccccc2)/C(=C/[C@@H](C)C(=O)NC2CCCCC2)c2cccnc2)cc1 (stereo not given in full) | n | x | n | n | n | n
COc1c(-c2coc3cc4c(cc3c2=O)CC(OC(C)=O)C(C)(C)O4)ccc2c1C=CC(C)(C)O2 (stereo not given) | n | x | n | n | 22.4µM | n
[O-][n+]1c2ccccc2[n+]([O-])c2cc(O)ccc21 | x | x | x | x | 18.9µM | n
O=C(O)c1cc(O)c2c(c1)[C@@H]([C@H]1c3cc(C(=O)O)cc(O)c3C(=O)c3c(O[C@@H]4O[C@H](CO)[C@@H](O)[C@H](O)[C@H]4O)cccc31)c1cccc(O[C@@H]3O[C@H](CO)[C@@H](O)[C@H](O)[C@H]3O)c1C2=O | x | 0.112µM | x | x | 0.067µM | x
COC(=O)c1ccc(C(NC(=O)OCc2ccccc2)/C(=C/[C@@H](C)C(=O)N[C@@H](CO)Cc2ccccc2)c2cccnc2)cc1 (stereo not given in full) | n | x | n | n | n | n
C=CCN(CC=C)C(=O)Cc1ccc(F)cc1 | n | n | n | n | n | n
CCOc1cc(N2CCOCC2)c(OCC)cc1NC(=O)CN1CCCC1 | 25µM | n | n | n | n | n

Screens (PubChem BioAssay)
